{"source": "PubChem BioAssay AID1490", "about": "(National Center for Advancing Translational Sciences (NCATS), 2009)", "note": "Among all 310,000 compounds or so, about 11,000 (3.5%) were called active. About 4% were inconclusive and are not listed. The entries come from a sample that favours actives as a whole. Unmarked numbers belong to inactive results. The call rests on the fitted dose curve; in most records, active means well fitted inhibition curve with a large enough effect; inconclusive means small, poorly fitted or top-dose-only effect, or another doubt; inactive means no such curve, though single readings can be large or run the other way. Potency means the concentration at half of the fitted maximal effect.", "data": [{"target": "4'-phosphopantetheinyl transferase ffp (Bacillus subtilis) (UniProt Q9F4F7)", "assay": "qHTS Assay for Inhibitors of Bacillus subtilis Sfp phosphopantetheinyl transferase (PPTase);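 further: the enzyme is Sfp with the accession as filed and its product quenches rhodamine fluorescence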;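 on largest response in the series, negative = inhibition: 0% = enzyme reaction without inhibitor and -100% = no enzyme wells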", "conditions": "Biochemical Sfp PPTase activity", "in_short": "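Reaction rates are the 30-min fluorescence difference (ex 525, em 598 nm) in wells containing 15 nM Sfp, 5 uM rhodamine-CoA and 12.5 uM BHQ-2-YbbR at pH 7.6 with 10 mM MgCl2.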", "units": {"largest response in the series, negative = inhibition": "%"}, "values": [{"smiles": "CCN(CC)C(=O)CN(c1cccc([N+](=O)[O-])c1)S(=O)(=O)c1ccccc1", "largest response in the series, negative = inhibition": 19.8}, {"smiles": "CC(C)C(=O)Nc1ccc2oc(=O)ccc2c1", "largest response in the series, negative = inhibition": 13.6}, {"smiles": "Cc1ccc(C(=O)O/N=C(\\N)c2ccccn2)cc1Cl", "largest response in the series, negative = inhibition": 2.02}, {"smiles": "CCOc1ccc(CN2CCN(CCCc3ccccc3)C(CCO)C2)cc1", "note": "(stereo not drawn)", "largest response in the series, negative = inhibition": 7.43}, {"smiles": "COCn1c(C(O)c2ccccc2)cc2ccccc21", "note": "(stereo not drawn)", "largest response in the series, negative = inhibition": 9.58}, {"smiles": "Cc1ccc(C(=O)NCCc2nnc(SCC(=O)Nc3cccc(C(=O)O)c3)n2C)cc1", "largest response in the series, negative = inhibition": 10.4}, {"smiles": "Nc1nc(Nc2ccccc2)nc(NCCO)c1[N+](=O)[O-]", "largest response in the series, negative = inhibition": 13.5}, {"smiles": "Cn1c(=O)c([N+](=O)[O-])c(Oc2ccccc2)c2ccccc21", "Potency": "20 µM (active)"}, {"smiles": "O=P(O)(O)OC[C@H](O)CO", "largest response in the series, negative = inhibition": 16.8}, {"smiles": "CCOC(=O)C1(Cc2cccc(OC)c2)CCN(C(C)COC)CC1", "note": "(stereo not drawn)", "largest response in the series, negative = inhibition": 2.4}, {"smiles": "COc1ccccc1NC(=O)CCN1CCN(c2ccc(Cl)cc2)CC1", "largest response in the series, negative = inhibition": 3.28}, {"smiles": "CCOC(=O)CSc1nnc(-c2ccco2)n1C", "largest response in the series, negative = inhibition": -9.26}, {"smiles": "Cc1ccc(SCC(CC(C)C)N2CCN(CCc3ccccc3)CCC2=O)cc1", "note": "(stereo not drawn)", "largest response in the series, negative = inhibition": -29.9}, {"smiles": "Cn1c(Cn2nnc3ccccc32)nnc1SCC(=O)c1ccccc1F", "Potency": "50.1 µM (active)"}, {"smiles": "COc1cccc(S(=O)(=O)NCc2ccc(C(=O)NCc3ccccn3)cc2)c1", "largest response in the series, negative = inhibition": 12.9}, {"smiles": "COc1ccc(C(=O)Nc2ccc(NC(=O)C(C)C)nc2)cc1", "largest response in the series, negative = inhibition": 27.7}, {"smiles": "CCOC(=O)[C@]1(C(/C=C/c2ccco2)NC(=O)OC)CCCC1=O", "note": "(stereo partly drawn)", "largest response in the series, negative = inhibition": -6.29}, {"smiles": "Cc1c(Cl)cccc1NC(=O)NCCCN1CCCC1=O", "largest response in the series, negative = inhibition": 4.97}, {"smiles": "CC(=O)c1c(-c2ccccc2)c2ccccc2[nH]c1=O", "largest response in the series, negative = inhibition": 28.5}, {"smiles": "CCN1CCN(c2sc(S(C)(=O)=O)nc2S(=O)(=O)c2ccc(Cl)cc2)CC1", "largest response in the series, negative = inhibition": 14.2}, {"smiles": "S=c1[nH]nc(NCCc2ccccc2)s1", "Potency": "22.4 µM (active)"}, {"smiles": "NC(=O)c1c(NC(=O)CSc2nc(N)cc(=O)[nH]2)sc2c1CCCC2", "largest response in the series, negative = inhibition": -28}, {"smiles": "O=c1oc2ccccc2c(CNc2ccccc2)c1[N+](=O)[O-]", "largest response in the series, negative = inhibition": 5.08}, {"smiles": "Cc1ccc(S(=O)(=O)NCc2ccc(C(=O)NC3CCC(C)CC3)cc2)cc1", "note": "(stereo not drawn)", "largest response in the series, negative = inhibition": 17}, {"smiles": "Clc1ccc(N/N=C/c2cccs2)nn1", "largest response in the series, negative = inhibition": -26.9}, {"smiles": "COc1ccc2oc(=N)c(C(=O)Nc3ccc(Br)cc3)cc2c1", "largest response in the series, negative = inhibition": 17.1}, {"smiles": "CN(C)C(=O)c1ccc(NC(=O)c2ccccc2-c2ccccc2)cc1", "largest response in the series, negative = inhibition": -2.24}, {"smiles": "CCOC(=O)C1=C(C)Nc2sc(C(=O)c3ccc(Br)cc3)c(N)c2C1c1ccc(C(=O)OC)cc1", "note": "(stereo not drawn)", "largest response in the series, negative = inhibition": 15.8}, {"smiles": "O=S(=O)(NCCc1ccc(Cl)cc1)c1cccs1", "largest response in the series, negative = inhibition": 7.54}, {"smiles": "CCCC[C@]12Cc3cc(OC)c(OC)cc3C(O1)C1=C(CC3(CCCCC3)OC1=O)O2", "largest response in the series, negative = inhibition": -4.17}, {"smiles": "O=C(CCCN1C(=O)/C(=C/c2ccccc2)SC1=S)Nc1ccc(O)cc1", "largest response in the series, negative = inhibition": 12.2}, {"smiles": "N#Cc1c(N)sc2c1CCN(C(=O)OCc1ccccc1)C2", "Potency": "20 µM (active)"}, {"smiles": "CCC(=O)NC(=S)Nc1ccc(NC(=O)c2ccco2)c(Cl)c1", "Potency": "39.8 µM (active)"}, {"smiles": "CC(=O)N(CCCN(C)C)c1nc2ccc(C)cc2s1", "largest response in the series, negative = inhibition": 15.8}, {"smiles": "Cc1cccc(NC(=O)c2sc3nc4c(c(-c5ccco5)c3c2N)CCC4)c1", "largest response in the series, negative = inhibition": -15.6}, {"smiles": "COc1cccc(OC)c1C(=O)NC(=S)NCc1ccco1", "largest response in the series, negative = inhibition": -3.61}, {"smiles": "Cc1ccc(OCc2nnc(SC3CCc4ccccc4C3=O)n2C)cc1", "note": "(stereo not drawn)", "Potency": "25.1 µM (active)"}, {"smiles": "O=C(c1cccc(F)c1)N1CCC2(CC1)CCN(c1ccccc1)CC2", "largest response in the series, negative = inhibition": 2.37}, {"smiles": "CC(OC(=O)c1ccccc1N1C(=O)C2C3CCC(C3)C2C1=O)C(=O)c1ccccc1", "note": "(stereo not drawn)", "largest response in the series, negative = inhibition": 11.3}, {"smiles": "CN(C)CCNc1ccc(-c2n[nH]c(=O)c3ccccc23)cc1[N+](=O)[O-]", "largest response in the series, negative = inhibition": 16.7}, {"smiles": "COc1ccc(S(=O)(=O)/N=C2\\C=C(NS(=O)(=O)c3ccccc3)C(=O)c3ccccc32)cc1", "largest response in the series, negative = inhibition": -20.9}, {"smiles": "CCOc1ccc(CN(C)C(=O)c2ccc(=O)[nH]c2)cc1", "largest response in the series, negative = inhibition": 8.69}, {"smiles": "CCCCC[C@H](O)/C=C/[C@@H]1[C@@H](CC(=O)CCC(=O)O)[C@@H](O)C[C@H]1O", "largest response in the series, negative = inhibition": -8.37}, {"smiles": "CCCCCCCCCCOC(=O)Cn1c(COc2cccc(OC)c2)[n+](C)c2ccccc21", "Potency": "44.7 µM (active)"}, {"smiles": "Cc1ccc(Nc2ccccc2N)cc1", "largest response in the series, negative = inhibition": -23.1}, {"smiles": "O=C(NCCc1cccc(F)c1)C1CCCN(c2nc3ccccc3s2)C1", "note": "(stereo not drawn)", "largest response in the series, negative = inhibition": -6.45}, {"smiles": "Cc1ccc(N2C(=O)C3CC3C2=O)cc1", "note": "(stereo not drawn)", "largest response in the series, negative = inhibition": 15.7}, {"smiles": "O=C1CCN(Cc2ccccc2)CCN1[C@H](CSc1ccccc1)c1ccccc1", "largest response in the series, negative = inhibition": 2.51}, {"smiles": "O=C(NC(=S)Nc1ccc(Cl)cc1Cl)C1CC1", "largest response in the series, negative = inhibition": 8.51}, {"smiles": "CCc1ccccc1NC(=O)CSc1nnc([C@@H](NC(=O)OC(C)(C)C)C(C)CC)o1", "note": "(stereo partly drawn)", "largest response in the series, negative = inhibition": 6.3}, {"smiles": "COC(=O)c1cc(C)sc1NC(=O)CC1Nc2ccccc2NC1=O", "note": "(stereo not drawn)", "Potency": "79.4 µM (active)"}, {"smiles": "COc1ccc(N(Cc2cc3cc(OC)ccc3[nH]c2=O)S(C)(=O)=O)cc1", "largest response in the series, negative = inhibition": -8.56}, {"smiles": "CC(C)c1ccc(-c2nn[nH]n2)cc1", "largest response in the series, negative = inhibition": 21.7}, {"smiles": "CCN(CC)c1ccc2oc(=O)c(C)nc2c1", "Potency": "14.1 µM (active)"}, {"smiles": "CCC(CC)C(=O)Nc1c2c(nn1-c1ccc(C)cc1)CS(=O)(=O)C2", "largest response in the series, negative = inhibition": 4.15}, {"smiles": "CCN1CCN(C(c2cccnc2)c2cc(Cl)c3cccnc3c2O)CC1", "note": "(stereo not drawn)", "Potency": "39.8 µM (active)"}, {"smiles": "O=C(O)[C@@H](S)[C@H](S)C(=O)O", "Potency": "1.12 µM (active)"}, {"smiles": "COc1ccc(-n2cnnc2SCC(=O)Nc2cccc(S(N)(=O)=O)c2)cc1", "largest response in the series, negative = inhibition": 3.4}, {"smiles": "CC[C@@]12C=C(/C=C/c3ccccc3)[C@](CC)(C1)[C@H](c1ccccc1)CC2=O", "largest response in the series, negative = inhibition": -22.6}, {"smiles": "Cc1ccc(/C([O-])=C(/C(=S)NCc2ccco2)[n+]2ccccc2)cc1[N+](=O)[O-]", "Potency": "25.1 µM (active)"}, {"smiles": "O=C(CN(C(=O)CNC(=O)c1cccs1)c1cccc(F)c1)NC1CCCCC1", "largest response in the series, negative = inhibition": 6.32}, {"smiles": "O=C(NCCNc1ccc([N+](=O)[O-])cc1Cl)c1ccccc1F", "largest response in the series, negative = inhibition": 13.9}, {"smiles": "Cc1ccc(N2C(=O)CC(Sc3ncn[nH]3)C2=O)cc1", "note": "(stereo not drawn)", "Potency": "56.2 µM (active)"}]}]}
